Measurements published in PubChem BioAssay (NCI).
About 83,000 compounds went through this panel and 20% of them were active in at least one assay; those are over-represented in the sample as a whole.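 Growth was measured after 48 h exposure to one concentration of compound in 96-well plates. Values under 10 count as active.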 Unmarked numbers belong to inactive results. Active and inactive are the calls of the source.

Tested on: MDA-MB-468 breast
Experiment: NCI-60 one-dose screen, 48 h (100 = growth as untreated, 0 = no growth, -100 = all killed)
Conditions: 10 µM unless noted

Structure (SMILES) | growth
Clc1ccc(/C=C/c2cc(N3CCOCC3)c3cc(Cl)c(Cl)cc3n2)cc1 | 91.2%
OC(CCN1CCCCC1)(c1ccccc1)c1ccccc1 | 101%
CC[C@H](C)[C@@H](C(=O)OC)n1cc(CNC(=O)[C@@H](Cc2ccccc2)NC(=O)OCc2ccccc2)nn1 | 99%
COc1cc(-c2nccc3[nH]c(-c4ccc5cc[nH]c5c4)nc23)cc(OC)c1OC | -36.7% (active)
O=C(CCN1CCCC1)Nc1ccc2c(Nc3ccccc3)c3ccccc3nc2c1 | -14.9% (active)
O=C(O)CN1C(=O)c2cccc3cccc(c23)C1=O | 95.7%
CCCC/C(=C\c1ccc(O)c(O)c1)C(=O)NC(Cc1ccccc1)C(=O)C(=O)NCCc1ccc(OC)cc1 (centres undefined) | 93.2%
C=C1C(=O)O[C@@H]2[C@H]3[C@H](COC(C)=O)[C@@H](OC(C)=O)C[C@H]3C(=C)[C@@H](O)C[C@@H]12 | 77%
COc1ccccc1-c1ccc2c(N)c(C(=O)c3ccc4c(c3)OCO4)sc2n1 | 55.1%
CC1(C)OC(=O)CC1=O | 100%
C/C=C1/CN(CCCCC)CC[C@H]1C(=O)c1cc2ccccc2[nH]1 | 90.7%
CCC(=C(c1ccc(OCCN2CCCCCC2)cc1)c1ccc(OCCN2CCCCCC2)cc1)c1ccc(Cl)cc1 | -83.3% (active)
Cc1nc2cncc(C#Cc3cncc(C(=O)Nc4ccc(CN5CCN(C)CC5)c(C(F)(F)F)c4)c3)c2nc1C | 37.3%
O=C(Oc1ccccc1)C(Br)C(Br)c1ccccc1 (centres undefined) | 56.7%
